# Compound activity from PubChem BioAssay.
# Ba/F3 V617F tox = lowers viability of Ba/F3 cells expressing EpoR and JAK2V617F; ATP luminescence; inhibition, % at 5.6 µM; 220,000 tested, 1.1% active; AID 1446;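 active means inhibition above the campaign mean plus 3 SD over all tested compounds, cut at about 24% in these data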;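 further: cytokine-independent growth of Ba/F3 cells driven by EpoR plus mutant JAK2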
# APP transl inh = APP translation inhibition. SH-SY5Y APP 5'UTR-luciferase reporter, luminescence. inhibition, % at 2 µM. 190,000 tested, 0.82% active. AID 1285;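 active means inhibition above a set limit, derived from the sample mean plus 3 SD, cut at about 45% in these data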
# KLF5 inhibitor = suppresses KLF5 promoter-driven expression | DLD-1 KLF5 promoter-luciferase reporter, luminescence | inhibition, % at 5 µM | 290,000 tested, 0.23% active | AID 1700;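 active means inhibition above a per-plate limit of that plate's mean compound inhibition plus 3 SD, cut at about 60% in these data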;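 further: higher means less KLF5 promoter-driven luciferase light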
# BaF3 tox = counter-screen for JAK2V617F inhibitors: parental Ba/F3 viability inhibitors | CellTiter-Glo ATP luminescence | inhibition, % at 5.6 µM | 220,000 tested, 1.1% active | AID 1486;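 active means inhibition above a per-campaign cutoff, the mean inhibition of all tested compounds plus 3 SD, cut at about 27% in these data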
# IEC-6 tox = IEC-6 cytotoxicity, counter-screen for KLF5 inhibitors. luminescence viability. inhibition, % at 5 µM. 290,000 tested, 0.78% active. AID 1825; in the data active means inhibition above about 22%
# Hits are given with their value; . = inactive; / = not tested or not shown. Hits are enriched below; roughly 1.9% of the tested compounds scored in any of these assays.
SMILES,Ba/F3 V617F tox,APP transl inh,KLF5 inhibitor,BaF3 tox,IEC-6 tox
CCCN1CCC(=NNc2ccc(S(=O)(=O)N3CCOCC3)cc2[N+](=O)[O-])CC1,.,88,.,.,.
CC(=O)N1CCc2c(sc(NC(=O)c3ccc4c(c3)OCCO4)c2C#N)C1,.,59,.,.,.
Cc1cc(C2=NNC(=NC3CC3)SC2)c(C)n1Cc1ccco1,.,47,.,.,.
Cc1ccc2nc(NC3=NCN(Cc4ccc5c(c4)OCO5)CN3)nc(C)c2c1,63,94,.,70,.
O=C(c1cc(COc2ccc3ncccc3c2)on1)N1CCCCCC1,.,.,.,.,.
CN1CCc2c(sc(NC(=O)Cc3ccccc3)c2C(N)=O)C1,/,/,.,/,.
CNc1ccccc1C(C)(C)c1cc(-c2cccc(OC)c2)no1,47.9,.,.,56.4,.
CC(=O)Nc1ccc(C(=O)n2cnc3cc(C)c(C)cc32)cc1,.,.,.,.,.
COc1ccc2ccccc2c1C(O)c1nccn1C (centres undefined),59.4,.,.,38.0,.
COc1c(Cl)cc(Cl)cc1/C=N/n1cnnc1,.,55,.,.,.
COc1ccc(-n2c(-c3ccc(Br)cc3)c[n+]3c2CCc2ccccc2-3)cc1,88,.,.,78,.
O=C(Nc1cccc(S(=O)(=O)N2CCCCC2)c1)c1ccc(OCC2CCCO2)cc1 (centres undefined),.,.,.,.,.
COc1ccc(CCNC(=O)c2nonc2N)cc1OC,.,.,.,69,.
CC(C)(C)C1CCC(OC(=O)C[N+]2(C)CCCC2)CC1 (centres undefined),31.9,.,.,35.5,.
CS(=O)(=O)NCCNC(=O)c1cc(OCC(F)(F)F)ccc1OCC(F)(F)F,.,78.0,.,.,.
O=C(Nc1cnc2ccccc2c1)c1cccnc1,.,.,.,.,.
CC1CCN(C(=S)Nc2ccc(F)cc2)CC1,.,.,.,.,.
COc1cc2c(cc1O)CC[n+]1cc3c(OC)c(OC)ccc3cc1-2,.,.,.,45,.
Cn1c(O)c(C=NCC2CCNCC2)c(=O)n(C)c1=O,.,.,.,93,.
O=C(N/N=C/c1ccc(O)c2ncccc12)c1cccc(Br)c1,91.9,62.7,.,52.2,.
CCn1c(SCC(=O)Nc2c(C)n(C)n(-c3ccccc3)c2=O)nnc1-c1cccc(C)c1,.,.,.,.,.
Cn1nc(C(C)(C)C)c([N+](=O)[O-])c1C(=O)Nc1cccc2ccccc12,.,/,.,.,.
CCN1C(=O)c2cccc3c(Cl)ccc(c23)C1=O,.,.,.,.,.
CCCCCc1ccc(OCCC[n+]2ccccc2)c(CCCCC)c1,99.9,/,.,84.0,.
CCOC(=O)Cn1nc(C)c(NC(=O)COc2cccc(Cl)c2)c1C,.,.,.,.,.
SMILES,Ba/F3 V617F tox,APP transl inh,KLF5 inhibitor,BaF3 tox,IEC-6 tox
CCC1=Nc2cc(C(=O)NCc3ccco3)ccc2Sc2ccccc21,30,50,.,32,36
CCC(Oc1ccccc1)C(=O)Nc1ccccn1 (centres undefined),.,.,.,89,.
Cc1nc(NCC(c2ccccc2)N(C)C)c2c(C)c(C)sc2n1 (centres undefined),/,/,.,/,.
COc1cc(C(=O)NC(=S)Nc2cccc(-c3cc4ccccc4oc3=O)c2)cc(OC)c1OC,.,.,.,.,.
Cc1cc([N+](=O)[O-])ccc1-c1ccc(C2Nc3ccccc3C(=O)N2O)o1 (centres undefined),.,54,.,.,.
CN(C)c1ccc(/C=C/c2ccc3ccccc3n2)cc1,.,/,105,.,.
O=C(N/N=C/c1cccnc1)c1cccc(NC(=O)c2cccc(Br)c2)c1,/,/,.,/,.
O=C(N/N=C/c1cc(Cl)ccc1O)c1ccc(Br)cc1,.,56.4,.,.,.
Nc1ccc2nc(-c3ccc(N)c(Cl)c3)[nH]c2c1,.,.,.,.,.
CC(Oc1ccc(F)cc1)C(=O)Nc1cccc(-c2nn[nH]n2)c1 (centres undefined),/,/,.,/,.
COc1cc2c(cc1OC)-c1cc3ccc4c(c3c[n+]1CC2)OCO4,49,.,.,57,.
COc1ccc(C)cc1C(=O)CCC(=O)NCCc1ccc(S(N)(=O)=O)cc1,/,/,.,/,.
O=S(=O)(Cc1ncc(C(F)(F)F)cc1Cl)c1ccccc1,/,/,.,/,.
CCCc1nc(C)cc(N2CCN(c3ccccc3)CC2)n1,/,/,.,/,.
